# Measured values: the supplement of paper PMC9135407
# Several values for one entry are separate records, joined by “and”; a condition that tells them apart may be missing. Equal values may be shown once. Out of some 5,800 compounds screened, about 620 (11%) showed activity. For the sample, actives were picked, then their nearest neighbours and some compounds at random. A number with no mark means an inactive call.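 Rule for the calls: active = score above a cut-off or among the top three wells of a plate; in these data no inactive exceeds 0.85.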
# Tested on: primary human hepatic stellate cells (donor 1)
# Test: scaled lipid accumulation score (0 = DMSO-like, 1 = nortriptyline-like); higher = stronger HSC inactivation (lipid re-accumulation), active = hit call of the paper
# Settings: 48 h
# [1] = library stock concentration: 3.33 mM
# [2] = library stock concentration: 10 mM
# [3] = library stock concentration: 1 mM
# [4] = library stock concentration: 80 uM
# [5] = library stock concentration: 400 uM
# [6] = library stock concentration: 2 mM
smiles,measurement,setting,value
C[C@]12C=CC(=O)N[C@@H]1CC[C@@H]1[C@@H]2CC[C@]2(C)[C@@H](C(=O)Nc3cc(C(F)(F)F)ccc3C(F)(F)F)CC[C@@H]12 [Dutasteride],scaled lipid accumulation score,[1],≤ 0
same,scaled lipid accumulation score,[2],0.409
Cc1cc(Nc2nc(-c3ccccc3)nc3ccccc23)n[nH]1 [GSK-3 Inhibitor XIII],scaled lipid accumulation score,[1],≤ 0
CCCCCC=CCC=CCCCCCCCC(=O)OC(COC(=O)CCCCCCCCCCCCCCC)COP(=O)(O)OCCN (stereo not given) [1-Palmitoyl-2-linoleoyl PE],scaled lipid accumulation score,[3],0.006
CCCCC/C=C\C/C=C\C/C=C\CCCCCCC(=O)OCC [Dihomo-.gamma.-Linolenic Acid ethyl ester],scaled lipid accumulation score,[3],0.019
COc1ccc2cc(CC(=O)O)ccc2c1 [6-methoxy Naphthalene Acetic Acid],scaled lipid accumulation score,[3],0.002
CC#CCC(C)[C@@H](O)/C=C/[C@@H]1[C@H]2C/C(=C/CCCC(=O)O)C[C@H]2C[C@H]1O (stereo partly drawn) [15(R)-Iloprost],scaled lipid accumulation score,[3],≤ 0
CC(C)(C(=O)NCC(F)(F)C(F)(F)F)C(=O)N[C@@H]1C(=O)Nc2ccccc2-c2ccccc21,scaled lipid accumulation score,[1],≤ 0
same,scaled lipid accumulation score,[2],≤ 0
CC(=O)Nc1c(I)cc(I)c(C(=O)O)c1I [Acetriazoic acid],scaled lipid accumulation score,library stock concentration: 3.6 mM,0.001
same,scaled lipid accumulation score,[2],≤ -0.027
CSc1nc(-c2ccnc(NC(C)c3ccccc3)c2)c(-c2ccc(F)cc2)[nH]1 (stereo not given) [p38 MAP Kinase Inhibitor III],scaled lipid accumulation score,[1],≤ 0
CCCCCCCCCCCCCCCC(=O)OC(CC(=O)O)C[N+](C)(C)C (racemic) [Palmitoyl-DL-Carnitine chloride],scaled lipid accumulation score,[2],0.446
[O-]/[N+](=N\O[C@@H]1O[C@H](CO)[C@H](O)[C@H](O)[C@H]1O)N1CCCC1 [.beta.-Gal-NONOate],scaled lipid accumulation score,[3],≤ 0
CCCCC/C=C\C/C=C\CCCCCCCC(=O)O [Linoleic Acid (peroxide free)],scaled lipid accumulation score,[3],0.024
CCCCC/C=C\C/C=C\CCCCCCCC(=O)O [Linoleic acid],scaled lipid accumulation score,[3],≤ -0.021
CCCCC[C@H](O)/C=C/[C@H]1C(=O)C[C@H](O)[C@@H]1C/C=C\CCCC(=O)O [Prostaglandin  D2],scaled lipid accumulation score,[3],≤ -0.021
CCCCC[C@H](O)/C=C/[C@H]1C(=O)C[C@H](O)[C@@H]1C/C=C\CCCC(=O)O [Prostaglandin D2],scaled lipid accumulation score,[3],≤ 0
COc1cc2c(Oc3ccc(NC(=O)C4(C(=O)Nc5ccc(F)cc5)CC4)cc3F)ccnc2cc1OCCCN1CCOCC1 [listing 1 of 2 here],scaled lipid accumulation score,[1],1.09 (active)
COc1cc2c(Oc3ccc(NC(=O)C4(C(=O)Nc5ccc(F)cc5)CC4)cc3F)ccnc2cc1OCCCN1CCOCC1 [listing 2 of 2 here],scaled lipid accumulation score,[4],0.524
same,scaled lipid accumulation score,[5],0.545
same,scaled lipid accumulation score,[6],0.834
same,scaled lipid accumulation score,[2],0.842 and 0.706
COc1cc2nccc(Oc3ccc(NC(=O)C4(C(=O)Nc5ccc(F)cc5)CC4)cc3)c2cc1OC [Cabozantinib malate (XL184)],scaled lipid accumulation score,[1],0.354
same,scaled lipid accumulation score,[2],0.677
COc1cc2nccc(Oc3ccc(NC(=O)C4(C(=O)Nc5ccc(F)cc5)CC4)cc3)c2cc1OC,scaled lipid accumulation score,[4],0.011
same,scaled lipid accumulation score,[5],≤ -0.016
same,scaled lipid accumulation score,[6],0.189
same,scaled lipid accumulation score,[1],0.757
same,scaled lipid accumulation score,[2],0.459 and 0.491
